Records with an inconclusive call do not appear. Activity calls are given as the source filed them.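 How the source made its calls, unless noted: active means normalized viability below 100% at a tested concentration; inactive means the rest.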
Assays:
[1] = ovarian cancer cell viability with rucaparib, profiling panel, oncology-focused library, rucaparib conditional (AID 1508598); details: patient-derived ovarian cancer cells, CellTiter-Glo viability, 144 h, stronger effect = lower value
[2] = growth inhibition of DIPG glioma cells, dose response, cell-based, SU-DIPG-XVII, MIPE5.0, CellTiter-Glo, qHTS (AID 1347060; cut-off not given, nearly all actives have AC50 up to about 26 µM;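 further: cells exposed to compound for 48 hours before viability readout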); details: SU-DIPG-XVII viability, CellTiter-Glo ATP luminescence
[3] = growth inhibition of DIPG glioma cells, dose response, cell-based, SU-DIPG-XIII, MIPE4.0, CellTiter-Glo, qHTS (AID 1347061; cut-off not given, nearly all actives have AC50 up to about 37 µM;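 further: cells exposed to compound for 48 hours before readout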); details: SU-DIPG-XIII viability, CellTiter-Glo ATP luminescence
[4] = growth inhibition of DIPG glioma cells, dose response, cell-based, JHH-DIPG-1, MIPE4.0, CellTiter-Glo, qHTS (AID 1347062; cut-off not given, nearly all actives have AC50 up to about 27 µM;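 on AC50: cells exposed to compound for two days before readout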); details: JHH-DIPG-1 viability, CellTiter-Glo ATP luminescence
[5] = growth inhibition of DIPG glioma cells, dose response, cell-based, SU-DIPG-IV, MIPE4.0, CellTiter-Glo, qHTS (AID 1347063; cut-off not given, nearly all actives have AC50 up to about 30 µM;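 further: compound exposure lasted 48 hours before the viability readout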); details: SU-DIPG-IV viability, CellTiter-Glo ATP luminescence
[6] = growth inhibition of DIPG glioma cells, dose response, cell-based, SU-DIPG-XIII, MIPE5.0, CellTiter-Glo, qHTS (AID 1347064; cut-off not given, nearly all actives have AC50 up to about 23 µM;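 on AC50: cells exposed to compound for 48 hours before the viability read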); details: SU-DIPG-XIII viability, CellTiter-Glo ATP luminescence
[7] = viability loss in pontine glioma line – cell-based, SU-DIPG-XXV, MIPE5.0, CellTiter-Glo, qHTS, dose response (AID 1347065; cut-off not given, nearly all actives have AC50 up to about 26 µM;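 further: cells exposed to compound for 48 hours before ATP readout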); details: CellTiter-Glo ATP luminescence
[8] = SU-DIPG-VI glioma cell viability, MIPE4.0 library, CellTiter-Glo luminescence, qHTS (AID 1347066; cut-off not given, nearly all actives have AC50 up to about 30 µM;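 further: cells exposed to compound for 48 hours before readout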); details: CellTiter-Glo ATP luminescence
[9] = JHH-DIPG-1 glioma cell viability, MIPE5.0 library, CellTiter-Glo luminescence, qHTS (AID 1347067; cut-off not given, nearly all actives have AC50 up to about 26 µM;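 further: cells exposed to compound for 48 hours before readout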); details: JHH-DIPG-1 glioma viability, CellTiter-Glo ATP luminescence
[10] = sensitizers of A549 cells to miR-34 induction, primary screen, imaging, A549 dox-inducible miR-34, nuclei and caspase counts (AID 1347080;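 active means compounds whose cell count with miR-34 switched on is under 0.7 times the count with it off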); details: A549 miR-34 inducible, Hoechst nuclei count, 48 h
[11] = SU-DIPG-XXV glioma cell viability, MIPE5.0 library, qHTS (AID 1347068; cut-off not given, nearly all actives have IC50 up to about 30 µM)
[12] = modifiers of HSF1 nuclear foci, imaging, Selleck Cancer Library (AID 1347162; in the data active means plate-normalised HSF1 focus index below about 0.46); details: human cells, at 10 µM; SSMD: measured here: HSF1 foci SSMD mean; cell count: measured here: cell number; plate-normalised HSF1 focus index: stronger effect = lower value
[13] = survival rescue of mitochondrial mutant cells in low glucose, primary screen, MELAS cybrids, Rieske KO mouse fibroblasts, CellTiter-Glo (AID 1508586;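 active means mean z-score across replicates of 1.96 or higher in either the MELAS or the Rieske mutant cell line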;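 further: z relative to plate mean and SD of compound and empty wells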)
[14] = at 0.0195 µM, OCI-C5x cells, without rucaparib
[15] = at 0.0195 µM, OCI-P5x cells, with rucaparib 20 µM, 100% = cells with rucaparib alone
[16] = at 0.0195 µM, OCI-P5x cells, without rucaparib
[17] = at 0.0781 µM, OCI-C5x cells, with rucaparib 10 µM, 100% = cells with rucaparib alone
[18] = at 0.0781 µM, OCI-C5x cells, without rucaparib
[19] = at 0.0781 µM, OCI-P5x cells, with rucaparib 20 µM, 100% = cells with rucaparib alone
[20] = at 0.0781 µM, OCI-P5x cells, without rucaparib
[21] = at 0.313 µM, OCI-C5x cells, with rucaparib 10 µM, 100% = cells with rucaparib alone
[22] = at 0.313 µM, OCI-C5x cells, without rucaparib
[23] = at 0.313 µM, OCI-P5x cells, with rucaparib 20 µM, 100% = cells with rucaparib alone
[24] = at 0.313 µM, OCI-P5x cells, without rucaparib
[25] = at 1.25 µM, OCI-C5x cells, with rucaparib 10 µM, 100% = cells with rucaparib alone
[26] = at 1.25 µM, OCI-C5x cells, without rucaparib
[27] = at 1.25 µM, OCI-P5x cells, with rucaparib 20 µM, 100% = cells with rucaparib alone
[28] = at 1.25 µM, OCI-P5x cells, without rucaparib
[29] = at 5 µM, OCI-C5x cells, with rucaparib 10 µM, 100% = cells with rucaparib alone
[30] = at 5 µM, OCI-C5x cells, without rucaparib
[31] = at 5 µM, OCI-P5x cells, with rucaparib 20 µM, 100% = cells with rucaparib alone
[32] = at 5 µM, OCI-P5x cells, without rucaparib
[33] = stronger effect = lower value, cell number ratio, induced over uninduced
[34] = measured here: relative caspase fold change +Dox/-Dox
[35] = measured here: total cells with miR-34 induction, stronger effect = lower value
[36] = measured here: total cells without miR-34 induction

CCOc1ccn(-c2ccc(F)cc2)c(=O)c1C(=O)Nc1ccc(Oc2ccnc(N)c2Cl)c(F)c1
active: viability [1, 23] 91.8% | viability [1, 27] 88.6% | viability [1, 28] 97.3% | viability [1, 31] 65.2% | viability [1, 32] 96.2%
inactive: viability [1, 14] 118% | viability [1, 15] 101% | viability [1, 16] 114% | viability [1, 17] 110% | viability [1, 18] 138% | viability [1, 19] 107% | viability [1, 20] 116% | viability [1, 21] 129% | viability [1, 22] 128% | viability [1, 24] 106% | viability [1, 25] 135% | viability [1, 26] 120% | viability [1, 29] 133% | viability [1, 30] 135%

O=C(/C=C/c1ccc(/C=C/C(=O)Nc2ccc(C3=NCCN3)cc2)cc1)Nc1ccc(C2=NCCN2)cc1
6050: cell count [10, 36]
6840: cell count [10, 35]
1.21: fold change [10, 34]
active: AC50 [2] 2.35 µM
inactive: outcome [3] | outcome [4] | outcome [5] | outcome [6] | outcome [7] | outcome [8] | outcome [9] | fold change [10, 33] 1.13

O=[N+]([O-])c1cn2c(n1)OC[C@@H](OCc1ccc(OC(F)(F)F)cc1)C2
inactive: outcome [3] | outcome [4] | outcome [5] | outcome [6] | outcome [7] | outcome [9] | outcome [11]
active: AC50 [2] 26.3 µM

CC(=O)Nc1cccc(-n2c(=O)n(C3CC3)c(=O)c3c(Nc4ccc(I)cc4F)n(C)c(=O)c(C)c32)c1
6560: cell count [12]
active: AC50 [2] 0.0833 µM | AC50 [3] 0.235 µM | AC50 [4] 0.209 µM | AC50 [5] 3.32 µM | AC50 [6] 0.0833 µM | AC50 [7] 0.105 µM | AC50 [9] 0.0417 µM | viability ([1]; at 0.00122 µM, OCI-P5x cells, with rucaparib 20 µM, 100% = cells with rucaparib alone) 89.6% | viability ([1]; at 0.00122 µM, OCI-P5x cells, without rucaparib) 89.5% | viability ([1]; at 0.00488 µM, OCI-P5x cells, with rucaparib 20 µM, 100% = cells with rucaparib alone) 75% | viability ([1]; at 0.00488 µM, OCI-P5x cells, without rucaparib) 74.2% | viability [1, 15] 72.4% | viability [1, 16] 76.7% | viability [1, 17] 88% | viability [1, 18] 88.8% | viability [1, 19] 51.6% | viability [1, 20] 55% | viability [1, 21] 73.7% | viability [1, 22] 82.7% | viability [1, 23] 44.7% | viability [1, 24] 53.7% | viability [1, 25] 45.5% | viability [1, 26] 78.2% | viability [1, 27] 36.4% | viability [1, 28] 37.4% | viability [1, 29] 41.3% | viability [1, 30] 52.7% | viability [1, 31] 30.4% | viability [1, 32] 34.2%
3760: cell count [10, 36]
0.672: fold change [10, 34]
-0.112: z-score ([13]; Rieske KO mouse fibroblast survival, CellTiter-Glo 72 h)
inactive: outcome [8] | fold change [10, 33] 1.15 | plate-normalised HSF1 focus index [12] 1.16 | z-score ([13]; MELAS cybrid survival, CellTiter-Glo 48 h, stronger effect = higher value) -0.421 | viability ([1]; at 0.000305 µM, OCI-C5x cells, with rucaparib 10 µM, 100% = cells with rucaparib alone) 123% | viability ([1]; at 0.000305 µM, OCI-C5x cells, without rucaparib) 120% | viability ([1]; at 0.000305 µM, OCI-P5x cells, with rucaparib 20 µM, 100% = cells with rucaparib alone) 109% | viability ([1]; at 0.000305 µM, OCI-P5x cells, without rucaparib) 102% | viability ([1]; at 0.00122 µM, OCI-C5x cells, with rucaparib 10 µM, 100% = cells with rucaparib alone) 102% | viability ([1]; at 0.00122 µM, OCI-C5x cells, without rucaparib) 122% | viability ([1]; at 0.00488 µM, OCI-C5x cells, with rucaparib 10 µM, 100% = cells with rucaparib alone) 105% | viability ([1]; at 0.00488 µM, OCI-C5x cells, without rucaparib) 113% | viability ([1]; at 0.0195 µM, OCI-C5x cells, with rucaparib 10 µM, 100% = cells with rucaparib alone) 111% | viability [1, 14] 109%
3.07: SSMD [12]
4330: cell count [10, 35]
